Among all 16,000 compounds or so, about 5,100 (32%) were called active. Not shown: some 25% with an inconclusive outcome. The call rests on the fitted dose curve; in most records, active means well fitted curve in the direction sought with a large enough effect; inconclusive means small, poorly fitted or top-dose-only effect, or effect the other way; inactive means no such curve, though single readings can be large or run the other way. Some of the results follow.
These molecules were tested against Cytochrome P450 3A4 (Homo sapiens) (UniProt P08684) (assay: Cytochrome panel assay with activity outcomes). Details: recombinant CYP, pro-luciferin dealkylation, luminescence, p450-cyp3a4; series mostly up to 57.1 µM; activity, negative = inhibition: at the top concentration.
On the % scale 0 is the no-effect control and ±100 the full control effect.

Cytochrome P450 3A4 (Homo sapiens), sequence (P08684 whole entry, looked up): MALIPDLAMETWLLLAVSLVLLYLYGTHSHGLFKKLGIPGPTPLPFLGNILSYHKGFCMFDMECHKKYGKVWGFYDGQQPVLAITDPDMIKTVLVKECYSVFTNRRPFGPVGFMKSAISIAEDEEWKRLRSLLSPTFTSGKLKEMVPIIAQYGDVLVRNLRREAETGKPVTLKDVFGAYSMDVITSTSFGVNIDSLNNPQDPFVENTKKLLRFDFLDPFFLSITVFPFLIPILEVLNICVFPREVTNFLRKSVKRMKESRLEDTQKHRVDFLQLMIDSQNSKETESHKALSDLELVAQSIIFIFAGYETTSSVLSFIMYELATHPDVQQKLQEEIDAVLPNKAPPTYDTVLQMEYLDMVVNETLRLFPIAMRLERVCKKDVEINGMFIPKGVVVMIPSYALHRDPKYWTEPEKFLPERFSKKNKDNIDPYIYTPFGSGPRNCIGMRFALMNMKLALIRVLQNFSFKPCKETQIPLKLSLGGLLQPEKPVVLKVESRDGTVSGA

Compound	activity, negative = inhibition	AC50
CC(O)(CS(=O)(=O)Cc1ccccc1Cl)C(=O)Nc1cccc(C(F)(F)F)c1 (stereo not given)		2.51 µM (active)
O=C(Nc1ccc2c(c1)OCCO2)c1cc2sccc2n1Cc1ccccc1		6.31 µM (active)
CN(C)c1ncc2nc(-c3cc(F)cc(F)c3)c(=O)n(C[C@H]3CCCO3)c2n1	-8.08% (inactive)	
COc1ccc2c(c1)C(=O)N(c1ccccc1)C(=O)C2		2.24 µM (active)
COc1ccccc1CNc1ncncc1-c1cccnc1		0.794 µM (active)
Cc1ccccc1-c1nc(N2CCNCC2)c2ccccc2n1		25.1 µM (active)
CCOC(=O)C1=C(c2ccccc2)N=c2s/c(=C\c3ccc(O)cc3)c(=O)n2C1c1cccs1 (stereo not given)		3.55 µM (active)
CN(Cc1ccco1)c1cc(-c2cccnc2)ncn1		3.16 µM (active)
CCOC(=O)c1oc2ccccc2c1NC(=O)c1ccc(S(=O)(=O)N(C)C)cc1		14.1 µM (active)
CC(C)OC(=O)C1=C2SCC(=O)N2C(N)=C(C#N)C1	-16.2% [at 11.4 µM] (inactive)	
O=C(C1CCN(S(=O)(=O)N2CCOCC2)CC1)N1CCN(c2ccccc2)CC1	-27.5% (inactive)	
Cc1cccc(CNc2cc(-c3ccc(N(C)C)cc3)ncn2)c1		6.31 µM (active)
COc1ccc(C2=CSC(/N=C/c3ccc(F)cc3)=NN2)cc1	0.425% [at 2.29 µM] (inactive)	
O=C(Oc1ccc2ccccc2c1Br)N1CCCCCC1		14.1 µM (active)
OC[C@@H](O)CNc1ncnc2ccccc12	3.9% [at 11.4 µM] (inactive)	
CC(C)c1ccc2nc3sc(C(=O)N4CCc5ccccc5C4)c(N)c3cc2c1	6.07% [at 2.29 µM] (inactive)	
COCC(=O)Oc1c(S(=O)(=O)c2ccc(C)cc2)c(C)nn1-c1ccccc1	-24.1% (inactive)	
COC(=O)[C@H](C)NC(=O)C/C=C\[C@@H](C)[C@H]1C=C[C@H](O)[C@@H](CO)O1	-25.2% [at 11.4 µM] (inactive)	
C=CCNC(=S)N1CCN(c2ncc3c(=O)c(C(=O)O)cn(CC)c3n2)CC1	2.96% (inactive)	
COc1cc(NC(=S)NC(=O)c2c(OC)cccc2OC)ccc1NC(=O)c1cccs1		3.16 µM (active)
Cc1cc(Nc2ccccc2)nc(N)n1	7.63% (inactive)	
O=c1nc(-c2ccccc2)n(-c2ccccc2)c2ncccc12	-9.32% (inactive)	
COCC(=O)N1CCC[C@@]2(CCN(Cc3ccccc3OC)C2)C1	-19.4% (inactive)	
Cc1ccnc2nc(C(=O)OCC(=O)Nc3ccc4c(c3)OC(F)(F)O4)nn12	24.8% (inactive)	

Compound	activity, negative = inhibition	AC50
CCSc1nnc(NC(=O)Cc2ccccc2OC)s1	-9.72% (inactive)	
COc1ccc(-c2cc(C(=O)O)c3c(C)nn(-c4ccccn4)c3n2)cc1	-12.3% (inactive)	
O=C(O)CC[C@@H](C(=O)O)N1C(=O)c2ccccc2C1=O	-3.86% [at 11.4 µM] (inactive)	
COc1ccc(S(=O)(=O)N2CC3C4C=CC(C4)C3C2)cc1 (stereo not given)		14.1 µM (active)
Cn1c(=O)n(CC#N)c2ccccc21	-1.21% [at 2.29 µM] (inactive)	
Cc1ccc(NC(=O)CCN2C(=O)c3ccncc3C2=O)cc1		8.91 µM (active)
c1ccc(Nc2ncnc3ccc(-c4ccc5c(c4)OCO5)cc23)cc1		2.51 µM (active)
FC(F)(F)c1cc(-c2ccco2)nc(NCCc2ccccc2)n1	0.414% [at 2.29 µM] (inactive)	
COc1ccc(Nc2ncnc3sc(-c4ccccc4)cc23)cc1		11.2 µM (active)
CC(C)NC(=O)N1CCC2(CC1)CCN(S(C)(=O)=O)CC2	-7.29% (inactive)	
O=C(O)CCCC[C@H]1CCSS1	19.8% (inactive)	
Cc1cccc(Oc2ncnc3onc(C)c23)c1C	-11% (inactive)	
CC(C)n1nnnc1SCC(=O)NCc1ccc2c(c1)OCO2		0.891 µM (active)
Cc1ccc(-n2[nH]c(C)c(C=Nc3ccc4[nH]c(=O)[nH]c4c3)c2=O)cc1C		14.1 µM (active)
c1csc(CNCCCN2CCOCC2)c1	-5.52% (inactive)	
Cc1oc(-c2ccccc2F)nc1CS(=O)(=O)CC(=O)NCCCN(C)C1CCCCC1		10 µM (active)
COc1ccccc1CN1CCCC2(CCN(C(C)=O)CC2)C1	-19% (inactive)	
O=C(NCC1CCCO1)c1ccc(CS(=O)(=O)Cc2ccc(F)cc2)o1 (stereo not given)	-19.5% (inactive)	
O=c1cnc2cnc(Oc3cccc(Cl)c3)nc2n1C1CC1	11.3% (inactive)	
COc1cccc(C(=O)NNC2=CC(=O)CC(C)(C)C2)c1	3.39% [at 2.29 µM] (inactive)	
Cc1ccc(NC(=O)C2CCN(S(=O)(=O)c3c(C)n[nH]c3C)CC2)nc1	-20.6% (inactive)	
COc1nc(Oc2ccc(/C=N/O)cc2)nc(N(C)C)n1	-3.18% [at 2.29 µM] (inactive)	
CCC(C)c1ccc(Nc2ncccc2C#N)cc1 (stereo not given)	-6.67% [at 2.29 µM] (inactive)	
CCOC(=O)Cn1nnc2c(sc3nc4c(c(-c5ccc(Cl)cc5)c32)CCC4)c1=O	10.9% (inactive)	

Compound	activity, negative = inhibition	AC50
Cc1ccc(/C=C/C2=Cc3c(sc(NC(=O)CSc4n[nH]c(N)n4)c3C#N)C(C)(C)C2)o1		14.1 µM (active)
COC(=O)[C@@]1(Cc2ccc(F)cc2)[C@@H]2[C@@H](CC(=O)[C@H]2CC(=O)C(=O)N2CCCC2)CN1C(=O)c1ccccc1		1.58 µM (active)
O=C1C(Cl)=C(Nc2ccc(S(=O)(=O)Nc3ccccn3)cc2)C(=O)c2ccccc21	-10.8% [at 11.4 µM] (inactive)	
c1ccc2nc(C3=NCCN3)ccc2c1	7.89% (inactive)	
CCn1c(CC(=O)Nc2ccc(C)cc2)nnc1SCC(=O)Nc1nc(C)cs1		7.94 µM (active)
CCOC(=O)c1[nH]c(C)c(C(=O)OCC(=O)N2c3ccccc3CC2C)c1C (stereo not given)	-26.3% [at 2.29 µM] (inactive)	
c1csc(CNc2ncnc3ccc(-c4ccoc4)cc23)c1		7.94 µM (active)
CC(C)CC(C(=O)NCC1CCCO1)N(C(=O)Cn1nnc(-c2ccc(F)cc2)n1)c1ccccc1F (stereo not given)		14.1 µM (active)
O=C(O)C[n+]1ccccc1	-14.8% [at 11.4 µM] (inactive)	
Nc1cc2c(nc3c4ccccc4c(N)cc3[n+]2-c2cccc3ccccc23)c2ccccc12 (tested in a mixture with another compound)	-29.5% [at 11.4 µM] (inactive)	
COc1ccc(CNc2ccnc(-c3ccc(N(C)C)cc3)n2)c(OC)c1		12.6 µM (active)
CCOc1ccccc1NC(=O)CCC(=O)O	-0.16% (inactive)	
C[C@@H](C(=O)NCc1cccc2ccccc12)[C@H]1C[C@]1(C)[C@H](NC(=O)OCc1ccccc1)c1ccccc1		0.398 µM (active)
CC(=O)NC1=NC(=O)C(C)S1 (stereo not given)	-3.3% [at 2.29 µM] (inactive)	
Cc1cc(C)c(NC(=O)C(C)Sc2nnc(-c3ccco3)n2-c2ccccc2)c(C)c1 (stereo not given)		3.55 µM (active)
O=C(N/N=C/c1cccnc1)c1ccc([N+](=O)[O-])cc1	-24.7% (inactive)	
Cc1cccc(CNc2nc(-c3ccoc3)nc3ccccc23)c1		6.31 µM (active)
CN(CCCNC(=O)C1CCC(=O)N1Cc1ccccc1Cl)c1ccccc1 (stereo not given)		7.08 µM (active)
CCCCN1C(=O)CN(CCc2ccccc2)C(=O)C1c1ccc(OC)cc1 (stereo not given)		7.94 µM (active)
O=c1c(-c2cccs2)nc2cnc(N3CCNCC3)nc2n1-c1ccccc1		25.1 µM (active)
O=C(NNS(=O)(=O)c1ccc(Cl)cc1)NC1CCCCC1	14.5% (inactive)	
Cc1ccc(OCc2ccc(C(=O)Nc3nccs3)o2)cc1C		11.2 µM (active)
Cc1ccccc1C(=O)NC(C)c1ccc2c(c1)CCCC2 (stereo not given)	-17.3% (inactive)	
CCCCC(=O)Nc1sc2c(c1C(=O)OCC)CCC(C=O)=C2Cl		15.8 µM (active)

Compound	activity, negative = inhibition	AC50
CCOC(=O)N1CCN(C(=O)C(CC)n2nc(C)c3sc4ccccc4c3c2=O)CC1 (stereo not given)		7.08 µM (active)
N#CC(c1ccc(Cl)cc1)(c1ncc(C(F)(F)F)cc1Cl)N1CCOCC1 (stereo not given)		12.6 µM (active)
O=C(O)c1ccc(/C=N\N=C2c3ccccc3-c3ccccc32)cc1	-15.1% [at 11.4 µM] (inactive)	
O=C(CS(=O)(=O)c1cccc(Cl)c1)Nc1ccccc1Cl		6.31 µM (active)
OC[C@@H]1NC[C@@H](O)[C@H]1O	3.03% (inactive)	
O=C(Nc1ccccc1N1CCOCC1)c1ccc([N+](=O)[O-])cc1	-2.07% (inactive)	
CCOc1cc(CNCCc2ccc(S(N)(=O)=O)cc2)cc(Cl)c1OCc1ccccc1		0.447 µM (active)
COC(=O)c1sccc1-c1ccc(C(=O)Nc2cccnc2)o1		14.1 µM (active)
Brc1ccc(-c2nnc(-c3cccc(Br)c3)o2)cc1	16.1% (inactive)	
Cn1c(C(=O)Nc2ccccc2)cc2sccc21		25.1 µM (active)
O=C1C(O)=C(O)C(=O)C(O)=C1O	-16.8% [at 25.6 µM] (inactive)	
O=C(c1cnccn1)N1CCC2(CCN(Cc3nccs3)CC2)CC1	27.4% (inactive)	
CO[C@@H]1COC(=O)[C@H](CCSC)NC(=O)C/C=C\[C@@H](C)COC(=O)[C@@H]2CCCN2C(=O)C/C=C\[C@H]1C	-23.1% [at 11.4 µM] (inactive)	
O=C(Nc1cc2c(oc1=O)CCCC2=O)c1ccc(Cl)cc1		inactive
O=C1c2cccc3c(Cl)ccc(c23)C(=O)N1O	-15% [at 11.4 µM] (inactive)	
CCN(CC)C(=O)CSc1nnc(-c2ccco2)n1N	-0.344% (inactive)	
COc1ccc(C(=O)NCCCN2CCOCC2)cc1OC	-3.95% (inactive)	
CN(C)c1ncc2nc(-c3ccccc3)c(=O)n(CCC#N)c2n1	3.78% (inactive)	
COc1cccc(-c2nnc3sc(-c4ccc(C)cc4)nn23)c1		7.94 µM (active)
NC(N)=NC[C@@H]1CCCCCCN1	-2.73% [at 11.4 µM] (inactive)	
O=C(c1cccc(F)c1)N1CCC[C@@]2(CCN(C(c3ccccc3)c3ccccc3)C2)C1		3.98 µM (active)
Cc1ccc(OCC(=O)Nc2ccccc2-c2ccccc2)cc1		20 µM (active)
Cc1cccc(CNc2ccnc(-c3ccoc3)n2)c1		1 µM (active)
